{
  "source": "PubChem BioAssay",
  "note": "Unmarked numbers belong to inactive results. The rule behind the calls is not given here.",
  "data": [
    {"system": "Aerobactin synthetase IucA (Klebsiella pneumoniae, hypervirulent)", "test": "biochemical IucA inhibition screen of LOPAC library by absorbance (AID 1346212);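 note: 100% = no compound wells and 0% = no enzyme wells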", "conditions": "IucA enzyme assay, absorbance (OD) readout; hits give low values;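 tested at 8 µM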", "units": {"remaining activity": "%"}, "values": [
      {"molecule": "C[N+](C)(C)CCOP(=O)(O)OP(=O)([O-])OC[C@H]1O[C@@H](n2ccc(N)nc2=O)[C@H](O)[C@@H]1O", "remaining activity": 115},
      {"molecule": "NC(=O)CNCCC(c1ccccc1)c1ccccc1", "remaining activity": 118},
      {"molecule": "N#C/C(=C\\c1ccc(O)c(O)c1)C(=O)NCCc1ccccc1", "remaining activity": 102},
      {"molecule": "CC[C@H](NC(=O)c1c(C)c(-c2ccccc2)nc2ccccc12)c1ccccc1", "remaining activity": 114},
      {"molecule": "CC#CCOC(=O)c1c(C)nc2sc3c(c2c1N)CCC(O)C3", "note": "(centres undefined)", "remaining activity": 113},
      {"molecule": "Fc1cccc(/C=N/N=C/c2cccc(F)c2)c1", "remaining activity": 123},
      {"molecule": "N#C/C(=C\\c1ccc(O)c(O)c1)C(=O)c1ccc(O)c(O)c1", "remaining activity": 79.7},
      {"molecule": "N[C@@H](CCCC(=O)O)C(=O)O", "remaining activity": 110},
      {"molecule": "S=C(S)N1CCCC1", "remaining activity": 83.6},
      {"molecule": "CCC1(O)CC2CN(CCc3c([nH]c4ccccc34)[C@@](C(=O)OC)(c3cc4c(cc3OC)N(C)C3[C@]45CCN4CC=C[C@@](CC)([C@@H](OC(C)=O)[C@]3(O)C(=O)OC)[C@H]45)C2)C1", "note": "(some centres undefined)", "remaining activity": 102},
      {"molecule": "NC1CCN(c2cccc(Cl)n2)CC1", "remaining activity": 104},
      {"molecule": "Clc1ccc(Cn2c(CN3CCCC3)nc3ccccc32)cc1", "remaining activity": 115},
      {"molecule": "COc1cc2nc(N3CCN(C(=O)C4COc5ccccc5O4)CC3)nc(N)c2cc1OC", "note": "(centres undefined)", "remaining activity": 92.2},
      {"molecule": "Nc1ccc(N2C(=O)c3ccccc3C2=O)c(Cl)c1", "remaining activity": 105},
      {"molecule": "CCCCCCC(=O)OC1CC(C)(C)NC(C)(C)C1", "remaining activity": 109},
      {"molecule": "CCCCCCCCCCC/C=C\\C(C)(C)/C=C\\CCCC(=O)O", "remaining activity": 86.5},
      {"molecule": "O=c1[nH]c2cc(Cl)ccc2c(O)c1-c1cccc(Oc2ccccc2)c1", "remaining activity": 120},
      {"molecule": "NC(=O)c1cc[n+](CC2=C(C(=O)O)N3C(=O)[C@@H](NC(=O)[C@@H](c4ccccc4)S(=O)(=O)[O-])[C@H]3SC2)cc1", "remaining activity": 107},
      {"molecule": "CC(=O)O[C@H]1C[C@@H]2CC[C@@H]3[C@H](CC[C@@]4(C)[C@H]3C[C@H]([N+]3(C)CCCCC3)[C@@H]4OC(C)=O)[C@@]2(C)C[C@@H]1[N+]1(C)CCCCC1", "remaining activity": 121},
      {"molecule": "O=C1CCC(c2ccc(-n3ccnc3)cc2)=NN1", "remaining activity": 111},
      {"molecule": "O=c1[nH]c2cc([N+](=O)[O-])c([N+](=O)[O-])cc2[nH]c1=O", "remaining activity": 101},
      {"molecule": "OC(CN1CCC(Cc2ccc(F)cc2)CC1)c1ccc(Cl)cc1", "note": "(centres undefined)", "remaining activity": 99.6},
      {"molecule": "O=C1C(SCCO)=C(SCCO)C(=O)c2ccccc21", "remaining activity": 117},
      {"molecule": "COc1cc(CNC(=O)CCCCCCC(C)C)ccc1O", "remaining activity": 96.1},
      {"molecule": "CC(C)(C)c1ccc(C(O)CCCN2CCC(C(O)(c3ccccc3)c3ccccc3)CC2)cc1", "note": "(centres undefined)", "remaining activity": 101},
      {"molecule": "Nn1nnc2ccccc21", "remaining activity": 115},
      {"molecule": "COc1ccccc1N1CCN(CCN2C(=O)CC3(CCCC3)CC2=O)CC1", "remaining activity": 117},
      {"molecule": "N=C(N)SCCc1ccc(CCSC(=N)N)cc1", "remaining activity": 102},
      {"molecule": "CC(C)NC[C@H](O)COc1cccc2ccccc12", "remaining activity": 92.7},
      {"molecule": "CCCn1c(=O)c2c(ncn2C)n(CCC)c1=O", "remaining activity": 110},
      {"molecule": "CC(N)=NCCCC[C@@H](N)C(=O)O", "remaining activity": 124},
      {"molecule": "CC(C)(C)c1ccc(/C=C/C(=O)Nc2ccc3c(c2)OCCO3)cc1", "remaining activity": 107},
      {"molecule": "[Li+]", "remaining activity": 102},
      {"molecule": "Cc1cccc(C)c1NC(=O)C(C)N", "note": "(centres undefined)", "remaining activity": 95.4},
      {"molecule": "C[C@]12C=CC(=O)C=C1CC[C@H]1[C@@H]3C[C@@H](O)[C@](O)(C(=O)CO)[C@@]3(C)C[C@H](O)[C@@]12F", "remaining activity": 110},
      {"molecule": "Cc1ccc(C(=O)O[C@H](C(=O)O)[C@@H](OC(=O)c2ccc(C)cc2)C(=O)O)cc1", "note": "(tested in a mixture with another compound)", "remaining activity": 112},
      {"molecule": "NCCNC(=O)c1ncsc1-c1cccc(F)c1", "remaining activity": 88.1},
      {"molecule": "NS(=O)(=O)C#Cc1ccccc1", "remaining activity": 118},
      {"molecule": "O=C(CCCN1CCC(O)(c2cccc(C(F)(F)F)c2)CC1)c1ccc(F)cc1", "remaining activity": 101}
    ]}
  ]
}
